Among all 310,000 compounds or so, about 14,000 (4.5%) showed an effect of 50% or more. Effects have a minus sign here. Only a selection was taken, and strong results are over-represented in it overall.
Biological target: human ether-à-go-go-related gene (hERG) potassium channel (human, UniProt Q12809)
Test: primary screen, population patch clamp on CHO cells stably expressing hERG; higher = less effect of the substance
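Also: peak tail current of the secondary pulse compared with the same well before compound.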

Chain of human ether-à-go-go-related gene (hERG) potassium channel (Q12809 whole entry, looked up): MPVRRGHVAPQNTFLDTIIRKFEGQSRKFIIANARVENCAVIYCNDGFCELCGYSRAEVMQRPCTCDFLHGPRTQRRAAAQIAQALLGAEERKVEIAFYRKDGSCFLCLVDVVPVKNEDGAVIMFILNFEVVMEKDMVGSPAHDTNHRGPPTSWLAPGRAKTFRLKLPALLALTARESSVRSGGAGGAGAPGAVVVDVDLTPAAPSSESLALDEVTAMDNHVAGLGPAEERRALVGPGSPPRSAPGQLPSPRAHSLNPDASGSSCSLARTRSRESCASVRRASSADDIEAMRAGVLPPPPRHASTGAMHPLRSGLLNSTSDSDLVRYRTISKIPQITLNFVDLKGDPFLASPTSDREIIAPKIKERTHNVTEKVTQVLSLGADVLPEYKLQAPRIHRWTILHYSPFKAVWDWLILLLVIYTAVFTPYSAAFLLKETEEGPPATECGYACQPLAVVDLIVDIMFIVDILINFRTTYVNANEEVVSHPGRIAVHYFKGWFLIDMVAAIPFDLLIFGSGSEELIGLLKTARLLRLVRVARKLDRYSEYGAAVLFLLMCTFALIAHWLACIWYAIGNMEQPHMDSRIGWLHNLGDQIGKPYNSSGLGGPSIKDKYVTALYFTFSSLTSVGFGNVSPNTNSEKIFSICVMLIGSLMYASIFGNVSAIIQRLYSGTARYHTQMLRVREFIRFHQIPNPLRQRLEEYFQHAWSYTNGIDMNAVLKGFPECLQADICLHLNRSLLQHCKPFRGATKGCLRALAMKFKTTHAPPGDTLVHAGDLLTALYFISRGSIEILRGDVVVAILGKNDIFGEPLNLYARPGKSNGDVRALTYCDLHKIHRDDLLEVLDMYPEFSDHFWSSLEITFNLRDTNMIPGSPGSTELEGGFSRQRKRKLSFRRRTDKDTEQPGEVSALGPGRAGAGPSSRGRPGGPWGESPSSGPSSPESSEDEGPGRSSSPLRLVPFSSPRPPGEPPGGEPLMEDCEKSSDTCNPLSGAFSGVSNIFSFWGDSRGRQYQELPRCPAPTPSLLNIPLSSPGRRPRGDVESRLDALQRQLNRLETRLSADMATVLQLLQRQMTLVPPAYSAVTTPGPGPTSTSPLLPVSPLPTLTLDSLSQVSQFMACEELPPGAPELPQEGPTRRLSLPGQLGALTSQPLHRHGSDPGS

Row | SMILES | hERG current change (%, negative = inhibition) at 10uM
1 | COc1ccc(C(CNC(=O)Nc2ccccc2)N2CCN(C)CC2)cc1 (stereo not shown) | -12.8%
2 | O=C(COc1ccccc1Cl)Nc1ccc(C(=O)c2ccc(C(=O)O)cc2)cc1 | 11.7%
3 | CSC(=NC#N)N1CCN(c2ccc([N+](=O)[O-])cc2)CC1 | -77%
4 | Cc1ccc2nc(NCC(=O)O)nc(-c3ccccc3)c2c1 | 4.48%
5 | CCN(CC)S(=O)(=O)c1ccc(O)c(NC(=O)c2cc(-c3cc(OC)c(OC)c(OC)c3)nc3ccccc23)c1 | -59.2%
6 | COc1cccc(CNc2nc(-c3cccnc3)nc3ccccc23)c1 | -15.6%
7 | COc1ccc(Nc2cnn(-c3nc4ccccc4s3)c(=O)c2Cl)cc1 | -3.58%
8 | CCn1c(Cn2nnc(-c3ccccc3)n2)nnc1SCC(=O)Nc1ccccc1 | -7.39%
9 | CC(C)(C)c1ccc(C(=O)N2CCC(NC(=O)c3ccccc3)CC2)cc1 | -1.48%
10 | CC(C)c1ccc(CN2CCC(Oc3ccc(C(=O)N4CCCC4)cc3)CC2)cc1 | -71.6%
11 | CN1/C(=C\C(=O)CSc2nnc(NCc3ccccc3)s2)C(C)(C)c2ccccc21 | -13.1%
12 | CCC(C)NC(=O)CSc1ccc(S(=O)(=O)N2CCN(Cc3ccccc3)CC2)cn1 (stereo not shown) | -16.6%
13 | Cc1nnc(SCC(=O)N2c3ccccc3CC2C)s1 (stereo not shown) | -54.2%
14 | CCOC(=O)c1ccc2ncc(C(=O)OCC)c(NCCN3CCOCC3)c2c1 | -48.5%
15 | Cc1ccc2c(c1)N(CC(=O)N1CCN(c3nc4ccccc4s3)CC1)C(=O)C(C)O2 (stereo not shown) | -54.5%
16 | Cc1ccc(N(Cc2ccccc2)C(=O)c2ccc(S(=O)(=O)N3CCOCC3)cc2)cc1 | -28.5%
17 | O=C(NCc1cccc(Cl)c1)c1cccc(S(=O)(=O)N2CCCCC2)c1 | 7.08%
18 | Cn1c(CCN2CCCC2)nc2cc(NS(=O)(=O)c3ccccc3)ccc21 | -40.9%
19 | CCCN1CCN(C(=O)c2nn(-c3ccc(OC)cc3)c(=O)c3c2c2ccccc2n3C)CC1 | -3.71%
20 | Cc1ccccc1-c1nc(CS(=O)CC(=O)NCCN2CCOCC2)c(C)o1 (stereo not shown) | 3.48%
21 | C=CCn1c(SCCC#N)nnc1-c1ccncc1 | -4.28%
22 | CC(C)N1CCc2c(sc(NC(=O)CCS(=O)(=O)c3ccccc3)c2C#N)C1.Cl | -9.63%
23 | Cc1ccc2nc(N(CCN(C)C)C(=O)c3ccc4c(c3)OCCO4)sc2c1.Cl | -44.6%
24 | CCN(CCCNC(=O)COc1cc(=O)n(C)c2ccccc12)c1ccccc1 | -41.3%
25 | CCC(=O)Nc1nnc(SCC(=O)N2c3ccccc3CC2C)s1 (stereo not shown) | 5.26%

Row | SMILES | hERG current change (%, negative = inhibition) at 10uM
26 | CCOC(=O)c1[nH]c2ccccc2c1N=CN(CC)CC | -60.8%
27 | CC(C)c1ccc(/C=C/C(=O)NCCCN2CCOCC2)cc1 | -39%
28 | O=C(NCc1ccc2c(c1)OCO2)c1ccc2c(c1)C(=O)N(CC1CCCO1)C2=O (stereo not shown) | 2.28%
29 | O=C(CCCNC(=O)c1ccc(Cl)cc1)Nc1ccccc1F | 7%
30 | CSc1nc2sc(-c3ccccc3)cc2c(=O)n1N | 17.4%
31 | COc1cccc(CN2CCN(Cc3ccc4cccc(F)c4n3)CC2CCO)c1 (stereo not shown) | -39.9%
32 | CN(CC(O)COc1ccc(S(=O)(=O)N2CCOCC2)cc1)C1CCCCC1 (stereo not shown) | -6.74%
33 | CN(Cc1cccs1)C(=O)c1cccc(S(=O)(=O)N2CCCCCC2)c1 | -59.9%
34 | CCN(CC)CCNC(=O)CCc1c(C)nc2c(c(C)nn2-c2ccc(C)c(C)c2)c1C | -62.3%
35 | O=C(COc1cccc2cccnc12)NNC(=S)Nc1ccccc1 | -25.8%
36 | Cc1ccc(NC(=O)c2cc([N+](=O)[O-])ccc2N2CCOCC2)cc1C | -42.3%
37 | CC1CCCC(NC(=S)NC(=O)c2cncc(Br)c2)C1C (stereo not shown) | 21.7%
38 | O=C(NCCSCc1ccc(Cl)cc1Cl)c1ccc(CN2CCOCC2)cc1 | -54.6%
39 | CCOc1ccccc1N1CCN(C(=O)c2ccncc2)CC1 | -8.78%
40 | CCOC(=O)C1CCCN(Cc2nc(N)nc(Nc3ccc(C)cc3)n2)C1 (stereo not shown) | -69.5%
41 | O=C(COC(=O)c1ccccc1)Nc1cc(S(=O)(=O)N2CCCCCC2)ccc1Cl | 7.5%
42 | COc1ccc(CCC(=O)N2CCN(C3CCCCC3)CC2)cc1 | -69.1%
43 | Fc1ccc(C(c2nnnn2C2CCCC2)N(Cc2ccco2)CC2CCCO2)cc1 (stereo not shown) | -28%
44 | Cl.Fc1ccccc1Nc1nc(Cl)nc(Cl)n1 | 7.69%
45 | Cc1cc(C)cc(NC(=S)N(CCN(C)C)Cc2cccs2)c1 | -25.1%
46 | Cc1cccc(/C=C2\CS/C(=C\c3cccc(C)c3)C2=O)c1 | 0.505%
47 | COc1ccc(CN2CCN(C(=O)C3CCC(CNS(=O)(=O)c4ccc(C)cc4)CC3)CC2)c(OC)c1OC (stereo not shown) | -27.5%
48 | COc1ccccc1N1CCN(Cc2nc(N)nc(Nc3ccc(C)cc3)n2)CC1 | -50.3%
49 | CCOc1ccc(C2Oc3nc(SC)nnc3-c3ccccc3N2C(C)=O)cc1OC (stereo not shown) | 9.64%
50 | Cc1cccc(S(=O)(=O)C(C#N)c2nc3ccccc3nc2N2CCCC2)c1 (stereo not shown) | -18.4%

Row | SMILES | hERG current change (%, negative = inhibition) at 10uM
51 | Cc1ccc(C(=O)N2N=C(c3ccccc3O)CC2c2ccccc2)cc1 (stereo not shown) | 14.6%
52 | Cc1csc(CNC(=O)c2ccc(OC3CCN(CCc4ccccc4)CC3)cc2)n1 | -55.3%
53 | CC1Cc2ccccc2N1C(=S)NC(=O)c1ccc(Cl)cc1Cl (stereo not shown) | 4.89%
54 | CCn1c(=O)c(C(=O)Nc2ccccc2F)c(O)c2ccccc21 | 17.2%
55 | CC(C)(C)NC(=O)NC(=O)COC(=O)c1cccc(F)c1 | -1.01%
56 | CCN(CC)S(=O)(=O)c1ccc(N2CCCC2)c(NC(=O)c2ccncc2)c1 | -22.6%
57 | CCCCOc1cccc(C(=O)Nc2ccc(NC(=O)c3ccco3)cc2)c1 | 8.63%
58 | C=CCn1c(SCn2nnc3ccccc3c2=O)nnc1C1CCCCC1 | -14.1%
59 | COc1ccc(-n2c(CSc3nc(C)cc(C)n3)nnc2SCC(=O)Nc2nccs2)cc1 | -13.2%
60 | CCN(CC)CCNC(=S)Nc1ccc2nc(N3CCN(CC)CC3)cc(C)c2c1 | 11.2%
61 | Cn1nnnc1SCC(=O)N1c2ccccc2Sc2ccc(Cl)cc21 | -16.4%
62 | Cc1ccc(C(=O)NCCc2nnc3ccc(SCC(=O)N4CCCCC4)nn23)cc1 | 4.02%
63 | Cc1ccc(C(=O)N(C)Cc2ccc(N3CCOCC3)cc2)cc1S(=O)(=O)NCc1ccccc1 | -55.6%
64 | CN(C/N=C(\N)N[N+](=O)[O-])S(=O)(=O)c1ccccc1 | 19.4%
65 | COc1ccc(N2CCN(C(=O)c3cc(=O)c4cc(C)ccc4o3)CC2)cc1 | -38.1%
66 | Cl.OCCCCNCc1ccc(OCc2ccccc2Cl)cc1 | -15.9%
67 | Cc1ccc(S(=O)(=O)Cc2ccc(C(=O)N3CCCCCC3)o2)cc1 | -15.4%
68 | CCc1nc(SCC(=O)Nc2cccc3ccccc23)[nH]c(=O)c1C | 8.16%
69 | COc1ccc(Cl)cc1NC(=O)C(C)N1CCc2ccccc21 (stereo not shown) | 23.9%
70 | CCOc1cc2c(cc1OCC)-n1cccc1C(c1ccc(F)cc1)NC2.Cl (stereo not shown) | 0.0384%
71 | CCc1ccc(S(=O)(=O)NCc2cn3ccsc3n2)s1 | 6.83%
72 | Cc1cccc(OCC(=O)N2CCN(Cc3ccc([N+](=O)[O-])cc3)CC2)c1.O=C(O)C(=O)O | -73%
73 | N#C/C(=C\c1ccc(N2CCOCC2)o1)C(=O)NCCc1ccccc1 | -57.9%
74 | Cc1cc(C(=O)COc2cccc([N+](=O)[O-])c2)c(C)n1C1CC1 | -35.7%
75 | O=c1ccc2cc(S(=O)(=O)N3CCN(c4ccccc4)CC3)ccc2o1 | -0.646%

Row | SMILES | hERG current change (%, negative = inhibition) at 10uM
76 | CCOC(=O)c1ccc(NC(=O)NS(=O)(=O)c2ccc(C)cc2)cc1 | 10.9%
77 | Cc1ccc(-n2nc(C(=O)O)cc2-c2ccc(Cl)cc2)cc1 | 24.9%
78 | CCCNC(=O)CNC(=S)N(Cc1ccccc1F)C1CCCCC1 | -10.8%
79 | COc1cccc(CN2CCN(CCCc3ccccc3)C(CCO)C2)c1O (stereo not shown) | -72.4%
80 | COc1ccc(Cl)cc1NS(=O)(=O)N1CCOCC1 | 6.86%
81 | Cc1csc(NC(=O)CSc2nnc(-c3ccoc3C)n2CCc2ccccc2)n1 | -59.7%
82 | COc1ccccc1N(C)S(=O)(=O)c1ccc(C(=O)OCC(=O)NCc2cccs2)cc1 | 5.35%
83 | Cc1nn(C)c(C)c1S(=O)(=O)N(CC(=O)NCCCOC(C)C)c1ccc(C(C)C)cc1 | -69.6%
84 | CCOC(=O)c1ccccc1NC(=S)N1CCN(C2CCCCC2)CC1 | -62.3%
85 | CCOc1cccc(=O)c2c(C)n(Cc3ccco3)c(C)c12 | -11.5%
86 | CCCCNC(=O)/C(C#N)=c1\s/c(=C\c2ccccc2OC(F)F)c(=O)n1CCCOC | 22.6%
87 | Cc1ccc(CN(Cc2cc3cccc(C)c3[nH]c2=O)C(=S)NCCCN(C)C)cc1 | -65%
88 | CCn1cc(CN2CCN(Cc3ccc(OC)c(C)c3C)C(CCO)C2)c(C)n1 (stereo not shown) | -23.1%
89 | CCn1c2ccccc2c2nnc(SCC(=O)N(C)C3CCS(=O)(=O)C3)nc21 (stereo not shown) | -21%
90 | Cc1cc(OCCN2CCOCC2)ccc1[N+](=O)[O-].O=C(O)C(=O)O | 5.11%
91 | CC(=O)c1c(C)[nH]c(C(=O)COC(=O)CCCOc2ccccc2)c1C | 18.7%
92 | CCC(=O)NC(NC(=S)Nc1ccccc1Br)C(Cl)(Cl)Cl (stereo not shown) | 18.2%
93 | COc1ccc(/C=N/NC(=O)c2ccc3nc[nH]c3c2)c(OC)c1OC | 12.9%
94 | CN(C)S(=O)(=O)c1ccc(C(=O)N2CCN=C2SCc2ccccc2)cc1 | 20.9%
95 | O=C(Cn1cnc2c(nnn2Cc2ccccc2F)c1=O)NCC1CCCO1 (stereo not shown) | -3.88%
96 | CN1C(=O)C(=Cc2ccc(N3CCOCC3)c([N+](=O)[O-])c2)C(=O)N(C)C1=O | 11.4%
97 | CCc1ccc(OCC(=O)O/N=C(\N)Cc2ccc([N+](=O)[O-])cc2)cc1 | -53.9%

— paper PMC4336329 (PLoS ONE, 2015)
